Several values for one entry are separate records, joined by “and”; a condition that tells them apart may be missing. Equal entries are not always repeated. Structures can show the parent of a compound that is named as a salt.
Experiments:
Assay in all cases: cell viability relative to vehicle control; higher = less cytotoxic
Conditions in all cases: 10 µM
K562 = test system: K562
Method in brief: (§1)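 Screening covered the Selleck bioactive, kinase and epigenetic probe libraries, less identity-inconsistent compounds, on CRISPR-edited mutant clones and isogenic wild-type clones of four leukaemia lines. Cells, at 2000 per well in 50 µL medium, received a single 10 µM acoustically dispensed dose. After 48 h the supernatant was removed and CellTiter-Glo luminescence was read. Viability was analysed in Genedata Screener as percent of the on-plate vehicle control.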

MARIMO = test system: MARIMO
Method in brief: as §1

MOLM14 = test system: MOLM14
Method in brief: as §1

OCI-AML2 = test system: OCI-AML2
Method in brief: as §1

Compound | cell viability (K562; SRSF2 genotype: SRSF2 P95H/wt) | cell viability (K562; SRSF2 genotype: SRSF2 wt/wt) [%] | cell viability (MARIMO; SRSF2 genotype: SRSF2 P95H/wt) [%] | cell viability (MARIMO; SRSF2 genotype: SRSF2 wt/wt) [%] | cell viability (MOLM14; SRSF2 genotype: SRSF2 P95H/wt) [%] | cell viability (MOLM14; SRSF2 genotype: SRSF2 wt/wt) [%] | cell viability (OCI-AML2; SRSF2 genotype: P95H/wt) [%] | cell viability (OCI-AML2; SRSF2 genotype: wt/wt) [%]
Cc1cc(C)nc(O)n1.O=C(Nc1ccc([N+](=O)[O-])cc1)Nc1ccc([N+](=O)[O-])cc1 [Nicarbazin] | 100% and 101% | 110 | 97 | 106 | 103 | 101 | 120 | 97.1
Cc1ccc(-c2n[nH]c3c2C(c2cccc(O)c2)N(c2ccc(C(=O)O)cc2)C3=O)cc1 (stereo not given) | 104% and 100% | 105 | 101 | 106 | 100 | 107 | 104 | 106
OC[C@H]1O[C@@H](Oc2cc3c(O)cc(O)cc3[o+]c2-c2ccc(O)c(O)c2)[C@H](O)[C@@H](O)[C@@H]1O [Cyanidin-3-O-glucoside chloride] | 93.5% and 89% | 87.1 | 91.6 | 92.6 | 90.4 | 91.1 | 83 | 86.2
CN1[C@@H]2CC[C@H]1C[C@@H](OC(c1ccccc1)c1ccccc1)C2 [Benztropine mesylate] | 82.3% and 93.2% | 87 | 81.9 | 91.2 | 83.7 | 100 | 88 | 79.9
CCCOc1ccc(C(=O)OCCN(CC)CC)cc1N [Proparacaine HCl] | 99.7% and 99.3% | 99.5 | 103 | 104 | 99.1 | 99.7 | 90.2 | 103
COC(=O)CC[C@H](NC(=O)[C@H](CC(=O)OC)NC(=O)OCc1ccccc1)C(=O)N[C@H](C(=O)N[C@@H](CC(=O)OC)C(=O)CF)C(C)C | 101% and 95.3% | 93.7 | 99.4 | 104 | 100 | 97.3 | 98.4 | 103
Cc1cc(O)c(C(=O)N[C@@H](C(=O)N[C@@H]2C(=O)N3C(C(=O)O)=C(CSc4nnnn4C)CS[C@H]23)c2ccc(O)cc2)cn1 [Cefpiramide sodium] | 111% and 107% | 104 | 109 | 115 | 107 | 110 | 99.7 | 99.8
CC(C)=CCC[C@](C)(O[C@@H]1O[C@H](CO)[C@@H](O)[C@H](O)[C@H]1O)[C@H]1CC[C@]2(C)[C@@H]1[C@H](O)C[C@@H]1[C@@]3(C)CC[C@H](O)C(C)(C)[C@@H]3[C@@H](O[C@@H]3O[C@H](CO)[C@@H](O)[C@H](O)[C@H]3O[C@@H]3OC[C@@H](O)[C@H](O)[C@H]3O)C[C@]12C [Notoginsenoside R1] | 98.4% and 101% | 94.8 | 106 | 104 | 106 | 103 | 94.6 | 96.7
OCc1cc(C(O)CNCCCCCCOCCCCc2ccccc2)ccc1O (stereo not given) [Salmeterol] | 77.8% and 87.8% | 88.4 | 67.7 | 68.6 | 62.8 | 74.9 | 55.2 | 60.2
CC(=O)N1CCN(c2ccc(OCC3COC(Cn4ccnc4)(c4ccc(Cl)cc4Cl)O3)cc2)CC1 (stereo not given) [Ketoconazole] | 56.2% and 70.5% | 62.4 | 34.9 | 26.1 | 40.9 | 26.2 | 32 | 30.8
O=C1CC[C@@H](C(=O)N2CSC[C@H]2C(=O)O)N1 [Pidotimod] | 99.7% and 104% | 101 | 104 | 99.1 | 104 | 104 | 114 | 104
Fc1ccc([C@@H]2CCNC[C@H]2COc2ccc3c(c2)OCO3)cc1 [Paroxetine HCl] | 63.6% and 68.3% | 67.6 | 44 | 44.1 | 47.7 | 56.5 | 43 | 52.4
C[C@@H](Oc1cc(-c2cnn(C3CCNCC3)c2)cnc1N)c1c(Cl)ccc(F)c1Cl | 1.39% and 1.02% | 1.8 | 23.6 | 16.2 | 0.46 | 0.63 | 0.4 | 1.89
CO[C@@H]1[C@@H](OC(N)=O)[C@@H](O)[C@H](Oc2ccc3c(O)c(NC(=O)c4ccc(O)c(CC=C(C)C)c4)c(=O)oc3c2C)OC1(C)C [Novobiocin sodium (Albamycin)] | 103% and 87.6% | 82.6 | 91.6 | 92.9 | 93.6 | 89.7 | 91.4 | 94.4
Cc1ccc(Cl)cc1N(CC(=O)Nc1c(F)cccc1F)S(C)(=O)=O | 104% and 111% | 116 | 99.5 | 106 | 102 | 105 | 110 | 124
O=C(C[S+]([O-])Cc1ccco1)NC/C=C\COc1cc(CN2CCCCC2)ccn1 (stereo not given) [Lafutidine] | 104% and 105% | 102 | 104 | 104 | 96.9 | 101 | 105 | 108
C[C@]1(O)C[C@@H](O)[C@]2(O)C=CO[C@@H](O[C@H]3O[C@H](CO)[C@@H](O)[C@H](O)[C@H]3O)[C@@H]21 [Harpagide] | 105% and 99.4% | 101 | 106 | 98.7 | 106 | 103 | 97.6 | 103
C=C1CCC[C@]2(C)Cc3occ(C)c3C[C@@H]12 [Atractylon] | 104% and 98.2% | 97.5 | 98.4 | 99 | 103 | 99.3 | 95 | 98
NC1=N[C@@]2(c3cc(NC(=O)c4ccc(F)cn4)ccc3F)COC[C@H]2CS1 | 94.7% and 91.1% | 86.1 | 89.6 | 98.4 | 99.7 | 94.2 | 94.4 | 92.6
O=C(NCCO)c1cccc(-c2cc(Nc3ccc(OC(F)(F)F)cc3)ncn2)c1 | 12.1% and 23% | 20.1 | 69.5 | 76.6 | 93.2 | 91.3 | 65 | 72.3

Compound | cell viability (K562; SRSF2 genotype: SRSF2 P95H/wt) | cell viability (K562; SRSF2 genotype: SRSF2 wt/wt) [%] | cell viability (MARIMO; SRSF2 genotype: SRSF2 P95H/wt) [%] | cell viability (MARIMO; SRSF2 genotype: SRSF2 wt/wt) [%] | cell viability (MOLM14; SRSF2 genotype: SRSF2 P95H/wt) [%] | cell viability (MOLM14; SRSF2 genotype: SRSF2 wt/wt) [%] | cell viability (OCI-AML2; SRSF2 genotype: P95H/wt) [%] | cell viability (OCI-AML2; SRSF2 genotype: wt/wt) [%]
C[C@@]12C[C@@]3(O)O[C@@H](O1)[C@]1(COC(=O)c4ccccc4)[C@@H]3C[C@]12O[C@@H]1O[C@H](COC(=O)c2ccccc2)[C@@H](O)[C@H](O)[C@H]1O [Benzoylpaeoniflorin] | 99.7% and 101% | 93.4 | 96.2 | 96.7 | 104 | 97.8 | 93.9 | 102
COc1cc(Nc2ncc3c(n2)-c2ccc(Cl)cc2C(c2c(F)cccc2OC)=NC3)ccc1C(=O)O [MLN8237 (Alisertib)] | 46.2% and 63.8% | 60 | 87.3 | 108 | 30.6 | 17.7 | 43.5 | 44.5
C[C@@H]1C(=O)O[C@H](C)[C@H]1C[C@@H](O)[C@](C)(O)[C@H]1CC[C@@]2(O)C3=CC(=O)[C@@H]4C[C@@H](O)[C@@H](O)C[C@]4(C)[C@H]3CC[C@]12C [Cyasterone] | 105% and 98% | 105 | 95.2 | 98.3 | 114 | 105 | 105 | 98.2
CC(C)c1ccc(NC(=O)Cn2cnc3c2c(=O)n(C)c(=O)n3C)cc1 | 88.2% and 87.9% | 94.4 | 91 | 96.1 | 95.1 | 96.2 | 87.5 | 91
C[C@H](O)[C@H](O)[C@@H](O)[C@@H](O)C=O [L (+)-Rhamnose Monohydrate] | 99.9% and 97.2% | 100 | 102 | 106 | 99 | 105 | 99.3 | 94.1
NCCOc1cc(C(=O)Nc2cc(OCCN)c3ccccc3n2)nc(C(=O)Nc2cc(OCCN)c3ccccc3n2)c1 [Pyridostatin Trifluoroacetate Salt] | 87.7% and 94.2% | 72.6 | 83.8 | 84.5 | 57.4 | 33.6 | 6.12 | 17.8
O=C(O)CCc1c[nH]c2ccccc12 [3-Indolepropionic acid] | 92.7% and 95.1% | 102 | 98.8 | 96.4 | 97.8 | 96.9 | 103 | 98.3
C=CCc1ccc(OC(C)=O)c(OC)c1 [Eugenyl acetate] | 85.8% and 88% | 86 | 89.7 | 90.4 | 93.2 | 90.1 | 91.1 | 91.6
C[C@H](C[C@H](O)[C@H]1OC1(C)C)C1=C2C[C@H](O)[C@H]3[C@@]4(C)CCC(=O)C(C)(C)[C@@H]4CC[C@]3(C)[C@@]2(C)CC1 [Alisol B] | 81.2% and 83.7% | 78.7 | 70.8 | 48.2 | 86.7 | 87.4 | 70.3 | 72.7
CS(=O)(=O)c1ccc(-c2cnc(NCc3ccco3)n3cnnc23)cc1 | 99.9% and 93.9% | 97.2 | 103 | 99.5 | 100 | 98.5 | 101 | 110
Oc1cc(O)c2c(c1)OC(c1ccc(O)c(O)c1)C(OC1(c3ccc(O)c(O)c3)Oc3cc(O)cc(O)c3C(O)C1O)C2 (stereo not given) [Proanthocyanidins] | 102% and 105% | 104 | 107 | 98.7 | 89.9 | 102 | 92.6 | 101
O=C1C[C@@H](c2ccc(O[C@@H]3O[C@H](CO)[C@@H](O)[C@H](O)[C@H]3O)cc2)Oc2cc(O)ccc21 [Liquiritin] | 92.3% and 81.1% | 83.8 | 83.3 | 90.1 | 86.4 | 89 | 96.5 | 91.4
O=C(O)Cc1ccccc1Nc1c(Cl)cccc1Cl [Diclofenac Potassium] | 94.4% and 99.1% | 97.2 | 106 | 105 | 93.5 | 100 | 95.3 | 105
C[C@]12C=CC(=O)C=C1CC[C@@H]1[C@@H]2C(=O)C[C@@]2(C)[C@H]1CC[C@]2(O)C(=O)CO [Prednisone (Adasone)] | 102% and 107% | 95.5 | 104 | 101 | 108 | 107 | 106 | 110
O=S(=O)(c1ccccc1)c1cnc2c(N3CCNCC3)cccc2c1 | 93.9% | 94.6 | 95 | 95 | 98.7 | 100 | 101 | 93.2
C[C@@H]([C@H](C)O)[C@H](N)C(=O)O [(4S)-4-Hydroxy-L-isoleucine] | 105% and 96.3% | 102 | 100 | 102 | 111 | 102 | 108 | 104
Cc1ccc(C(C)C)cc1 [p-Cymene] | 111% and 96.9% | 113 | 95.9 | 99.5 | 100 | 106 | 117 | 119
Nc1nc(NCCNc2ncc(-n3ccnc3)c(-c3ccc(Cl)cc3Cl)n2)ccc1[N+](=O)[O-] | 110% and 106% | 99.1 | 125 | 132 | 109 | 115 | 131 | 148
C[C@@]1(F)[C@H](O)[C@@H](CO)O[C@H]1n1ccc(=O)[nH]c1=O [2'-deoxy-2'-fluoro-2'-C-methyluridine] | 93.6% and 89.6% | 89.8 | 87.2 | 101 | 87.2 | 91.3 | 86.6 | 104
COc1cc2c(NC3CCN(C(C)C)CC3)nc(C3CCCCC3)nc2cc1OCCCN1CCCC1 | 5.7% and 1.99% | 3.43 | 1.5 | 1.11 | 0.34 | 0.42 | 0.27 | 0.2
